Experimental findings from publication PMC7862700, “An all-to-all approach to the identification of sequence-specific readers for epigenetic DNA modifications on cytosine” are described below.

Holding throughout (test): DAPPL (digital affinity profiling via proximity ligation, sequencing); 10 mM Tris-HCl pH 7.5, 50 mM NaCl, 1 mM DTT, 4% glycerol, room temperature, 30 min; GST-TFs on glutathione beads, 16-mer random dsDNA library, 0.1% formaldehyde crosslink after washing; high values mean tight binding
The target of one assay is T1, FEV (Homo sapiens, UniProt Q99581 1-238).
T1 sequence: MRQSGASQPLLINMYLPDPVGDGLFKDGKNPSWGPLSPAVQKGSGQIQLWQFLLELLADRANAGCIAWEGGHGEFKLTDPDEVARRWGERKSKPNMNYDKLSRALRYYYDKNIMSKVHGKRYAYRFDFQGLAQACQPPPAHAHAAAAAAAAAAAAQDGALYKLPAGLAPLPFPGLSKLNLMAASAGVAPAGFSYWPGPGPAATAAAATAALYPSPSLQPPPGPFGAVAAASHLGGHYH
Conditions: protein: recombinant; tags: N-terminal GST; dsDNA, one strand shown. In outline:
(§1)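 Human transcription factors fused to GST were expressed in yeast, captured on glutathione beads, given DNA barcodes and pooled with a GST-only negative control. Pools were incubated with 200 nmole of a 16-mer random double-stranded DNA library in Tris/NaCl/DTT/glycerol buffer at room temperature for 30 min. They were then washed, crosslinked with 0.1% formaldehyde, proximity-ligated (BsaI/T4 ligase, 1 h, 37 °C), PCR-amplified and sequenced on an Illumina NextSeq500. Binding signal is each 6-mer's read frequency for a factor divided by its frequency for the GST control.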

The target in the next assay is ETV5 (Homo sapiens, UniProt P41161 1-510). The following applies: protein: recombinant; tags: N-terminal GST; dsDNA, one strand shown. In outline: as §1
The next assay deals with HSF1 (Homo sapiens, UniProt Q00613 1-529). Conditions: protein: recombinant; tags: N-terminal GST; chain copies: 3; dsDNA, one strand shown. In outline:
as §1

For a further assay, the target named is T2, SPIC (Homo sapiens, UniProt Q8N5J4 1-248).
T2 sequence: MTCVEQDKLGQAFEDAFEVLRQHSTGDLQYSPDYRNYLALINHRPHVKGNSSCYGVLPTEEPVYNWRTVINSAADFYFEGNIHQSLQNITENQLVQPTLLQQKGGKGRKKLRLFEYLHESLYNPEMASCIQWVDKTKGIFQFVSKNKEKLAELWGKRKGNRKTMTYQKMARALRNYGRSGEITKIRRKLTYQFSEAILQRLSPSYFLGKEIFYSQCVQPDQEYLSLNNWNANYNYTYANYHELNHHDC
The following applies: protein: recombinant; tags: N-terminal GST; dsDNA, one strand shown. In outline:
as §1

Another assay deals with ELF4 (Homo sapiens, UniProt Q99607 1-663). Conditions: protein: recombinant; tags: N-terminal GST; dsDNA, one strand shown. In outline: as §1
In the next assay the target is T3, ELK4 (Homo sapiens, UniProt P28324-2 1-405).
T3 sequence: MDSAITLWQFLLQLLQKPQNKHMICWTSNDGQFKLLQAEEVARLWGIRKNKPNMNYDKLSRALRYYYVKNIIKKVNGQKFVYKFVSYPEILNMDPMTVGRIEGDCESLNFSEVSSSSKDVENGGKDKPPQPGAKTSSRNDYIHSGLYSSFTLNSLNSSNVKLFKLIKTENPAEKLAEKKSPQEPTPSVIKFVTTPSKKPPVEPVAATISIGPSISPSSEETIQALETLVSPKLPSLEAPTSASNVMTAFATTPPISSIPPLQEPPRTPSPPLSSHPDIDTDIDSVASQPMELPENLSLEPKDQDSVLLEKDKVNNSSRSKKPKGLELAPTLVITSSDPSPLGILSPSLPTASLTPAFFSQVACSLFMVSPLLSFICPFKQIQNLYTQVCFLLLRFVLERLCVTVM
The following applies: protein: recombinant; tags: N-terminal GST; dsDNA, one strand shown. The gist of the method:
as §1

The target of the next assay is T4, ETV2 (Homo sapiens, UniProt O00321 1-342).
T4 sequence: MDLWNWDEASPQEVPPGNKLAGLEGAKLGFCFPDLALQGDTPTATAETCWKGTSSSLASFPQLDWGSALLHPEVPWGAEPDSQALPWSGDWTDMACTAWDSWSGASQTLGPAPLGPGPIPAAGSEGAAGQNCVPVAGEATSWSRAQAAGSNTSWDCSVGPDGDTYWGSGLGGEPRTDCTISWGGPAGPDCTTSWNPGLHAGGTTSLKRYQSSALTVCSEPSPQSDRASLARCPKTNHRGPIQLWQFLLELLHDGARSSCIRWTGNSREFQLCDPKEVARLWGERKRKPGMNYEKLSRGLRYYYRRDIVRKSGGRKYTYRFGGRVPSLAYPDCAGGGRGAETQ
The following applies: protein: recombinant; tags: N-terminal GST; dsDNA, one strand shown. The gist of the method: as §1

The next assay concerns the target T5, ELF3 (Homo sapiens, UniProt P78545 1-371).
T5 sequence: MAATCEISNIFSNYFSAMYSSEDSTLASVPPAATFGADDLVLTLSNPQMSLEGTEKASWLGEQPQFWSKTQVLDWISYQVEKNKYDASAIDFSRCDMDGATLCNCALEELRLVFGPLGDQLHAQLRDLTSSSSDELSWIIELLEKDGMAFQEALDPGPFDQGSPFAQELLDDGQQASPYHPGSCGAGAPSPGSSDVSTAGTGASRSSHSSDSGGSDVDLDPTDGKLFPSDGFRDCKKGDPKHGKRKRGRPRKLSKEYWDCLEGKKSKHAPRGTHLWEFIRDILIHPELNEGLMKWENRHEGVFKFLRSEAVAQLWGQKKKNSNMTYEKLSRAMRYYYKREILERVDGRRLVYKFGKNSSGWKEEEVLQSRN
The following applies: protein: recombinant; tags: N-terminal GST; dsDNA, one strand shown. In outline: as §1

The next assay has as its target CRX (Homo sapiens, UniProt O43186 1-299). The following applies: protein: recombinant; tags: N-terminal GST; dsDNA, one strand shown. In outline: as §1
The target of a further assay is ETV1 (Homo sapiens, UniProt P50549 1-477). The following applies: protein: recombinant; tags: N-terminal GST; dsDNA, one strand shown. The gist of the method: as §1
Another assay concerns the target T6, ERF (Homo sapiens, UniProt P50548 1-548).
T6 sequence: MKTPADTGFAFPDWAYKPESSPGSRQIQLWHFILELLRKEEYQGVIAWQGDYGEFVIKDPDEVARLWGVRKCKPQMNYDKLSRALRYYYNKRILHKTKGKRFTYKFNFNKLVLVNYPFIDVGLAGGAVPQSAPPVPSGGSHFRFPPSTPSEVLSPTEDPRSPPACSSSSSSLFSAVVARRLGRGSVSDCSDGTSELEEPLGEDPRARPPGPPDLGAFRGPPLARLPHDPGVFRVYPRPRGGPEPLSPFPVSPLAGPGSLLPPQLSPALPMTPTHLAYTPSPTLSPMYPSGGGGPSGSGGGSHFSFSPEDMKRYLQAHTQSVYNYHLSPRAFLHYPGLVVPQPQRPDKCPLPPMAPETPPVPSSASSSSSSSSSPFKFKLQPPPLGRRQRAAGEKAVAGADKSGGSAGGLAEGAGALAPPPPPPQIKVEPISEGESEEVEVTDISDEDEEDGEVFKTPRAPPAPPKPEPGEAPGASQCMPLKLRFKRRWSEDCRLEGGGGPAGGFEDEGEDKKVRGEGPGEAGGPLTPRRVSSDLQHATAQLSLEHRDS
Conditions: protein: recombinant; tags: N-terminal GST; dsDNA, one strand shown. In outline: as §1

The target in the next assay is T7, ETV3L (Homo sapiens, UniProt Q6ZN32 1-361).
T7 sequence: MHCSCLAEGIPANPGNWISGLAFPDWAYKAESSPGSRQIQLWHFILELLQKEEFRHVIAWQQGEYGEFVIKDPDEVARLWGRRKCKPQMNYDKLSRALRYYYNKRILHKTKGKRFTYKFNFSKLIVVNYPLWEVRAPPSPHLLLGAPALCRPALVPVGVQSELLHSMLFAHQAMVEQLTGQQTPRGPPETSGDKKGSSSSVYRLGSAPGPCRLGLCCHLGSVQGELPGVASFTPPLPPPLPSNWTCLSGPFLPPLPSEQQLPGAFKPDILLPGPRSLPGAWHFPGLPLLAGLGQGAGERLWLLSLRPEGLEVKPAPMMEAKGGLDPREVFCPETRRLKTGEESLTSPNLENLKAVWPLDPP
The following applies: protein: recombinant; tags: N-terminal GST; dsDNA, one strand shown. In outline:
as §1

For the next assay, the target named is T8, ETS2 (Homo sapiens, UniProt P15036 1-469).
T8 sequence: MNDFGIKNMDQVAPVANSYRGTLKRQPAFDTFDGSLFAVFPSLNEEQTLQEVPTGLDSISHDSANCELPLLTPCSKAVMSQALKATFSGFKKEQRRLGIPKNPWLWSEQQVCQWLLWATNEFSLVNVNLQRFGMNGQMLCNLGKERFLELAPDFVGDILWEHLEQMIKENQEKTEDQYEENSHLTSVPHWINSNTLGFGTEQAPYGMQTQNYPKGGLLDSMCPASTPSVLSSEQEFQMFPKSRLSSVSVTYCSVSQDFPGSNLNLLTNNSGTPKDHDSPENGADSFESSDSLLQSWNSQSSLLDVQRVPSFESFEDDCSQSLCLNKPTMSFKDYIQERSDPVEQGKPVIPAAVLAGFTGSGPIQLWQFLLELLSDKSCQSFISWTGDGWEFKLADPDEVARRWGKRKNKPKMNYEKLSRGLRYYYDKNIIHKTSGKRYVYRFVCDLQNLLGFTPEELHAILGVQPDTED
Conditions: protein: recombinant; tags: N-terminal GST; dsDNA, one strand shown. The gist of the method: as §1

For another assay, the target named is T9, SPDEF (Homo sapiens, UniProt O95238 1-335).
T9 sequence: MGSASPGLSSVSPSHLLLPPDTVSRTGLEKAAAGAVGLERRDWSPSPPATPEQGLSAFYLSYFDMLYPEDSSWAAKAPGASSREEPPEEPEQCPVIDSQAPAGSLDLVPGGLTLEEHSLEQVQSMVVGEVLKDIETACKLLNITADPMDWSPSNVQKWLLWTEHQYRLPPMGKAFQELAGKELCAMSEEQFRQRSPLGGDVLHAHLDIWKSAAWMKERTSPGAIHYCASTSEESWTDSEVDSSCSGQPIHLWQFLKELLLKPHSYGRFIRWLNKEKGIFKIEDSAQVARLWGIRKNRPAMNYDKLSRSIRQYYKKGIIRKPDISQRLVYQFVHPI
The following applies: protein: recombinant; tags: N-terminal GST; dsDNA, one strand shown. In outline: as §1

In the next assay the target is T10, ETV7 (Homo sapiens, UniProt Q9Y603 1-341).
T10 sequence: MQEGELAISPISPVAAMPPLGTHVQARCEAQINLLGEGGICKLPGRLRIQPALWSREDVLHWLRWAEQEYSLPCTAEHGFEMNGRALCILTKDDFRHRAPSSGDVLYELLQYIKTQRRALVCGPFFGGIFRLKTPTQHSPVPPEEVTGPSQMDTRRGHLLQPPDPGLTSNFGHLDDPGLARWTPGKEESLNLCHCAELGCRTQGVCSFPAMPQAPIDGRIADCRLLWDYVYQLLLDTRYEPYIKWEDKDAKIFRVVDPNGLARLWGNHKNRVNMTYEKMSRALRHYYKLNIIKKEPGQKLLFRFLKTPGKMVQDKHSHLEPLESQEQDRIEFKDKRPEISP
Conditions: protein: recombinant; tags: N-terminal GST; dsDNA, one strand shown. In outline: as §1

The next assay addresses T11, ELF5 (Homo sapiens, UniProt Q9UKW6-2 1-255).
T11 sequence: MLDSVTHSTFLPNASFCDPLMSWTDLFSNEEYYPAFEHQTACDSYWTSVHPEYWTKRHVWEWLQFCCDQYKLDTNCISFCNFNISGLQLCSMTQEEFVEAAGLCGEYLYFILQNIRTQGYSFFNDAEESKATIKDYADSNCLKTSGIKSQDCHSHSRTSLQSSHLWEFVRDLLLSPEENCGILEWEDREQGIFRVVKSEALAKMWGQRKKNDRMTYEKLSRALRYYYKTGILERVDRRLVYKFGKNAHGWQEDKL
Conditions: protein: recombinant; tags: N-terminal GST; dsDNA, one strand shown. The gist of the method:
as §1

The next assay addresses T12, ETV3 (Homo sapiens, UniProt P41162-2 1-143).
T12 sequence: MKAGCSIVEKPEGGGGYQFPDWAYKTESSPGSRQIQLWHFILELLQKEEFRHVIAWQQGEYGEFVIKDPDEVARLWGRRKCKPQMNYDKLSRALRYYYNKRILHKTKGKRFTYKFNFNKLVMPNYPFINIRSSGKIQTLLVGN
The following applies: protein: recombinant; tags: N-terminal GST; dsDNA, one strand shown. The gist of the method:
as §1

In the next assay the target is ETV6 (Homo sapiens, UniProt P41212 1-452). Conditions: protein: recombinant; tags: N-terminal GST; dsDNA, one strand shown. In outline: as §1
ETV6, sequence (P41212 whole entry): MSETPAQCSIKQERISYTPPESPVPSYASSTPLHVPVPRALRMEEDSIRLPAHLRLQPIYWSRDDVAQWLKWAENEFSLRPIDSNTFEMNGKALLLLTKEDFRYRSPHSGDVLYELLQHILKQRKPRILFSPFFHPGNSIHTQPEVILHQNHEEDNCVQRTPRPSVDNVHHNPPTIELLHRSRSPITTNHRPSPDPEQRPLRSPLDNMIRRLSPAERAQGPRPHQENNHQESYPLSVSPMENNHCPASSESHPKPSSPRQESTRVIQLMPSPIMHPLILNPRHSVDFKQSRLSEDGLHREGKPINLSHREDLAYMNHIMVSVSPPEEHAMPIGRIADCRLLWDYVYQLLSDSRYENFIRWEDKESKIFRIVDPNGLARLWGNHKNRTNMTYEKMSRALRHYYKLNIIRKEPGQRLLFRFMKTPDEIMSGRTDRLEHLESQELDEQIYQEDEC

ELF4, sequence (Q99607 whole entry): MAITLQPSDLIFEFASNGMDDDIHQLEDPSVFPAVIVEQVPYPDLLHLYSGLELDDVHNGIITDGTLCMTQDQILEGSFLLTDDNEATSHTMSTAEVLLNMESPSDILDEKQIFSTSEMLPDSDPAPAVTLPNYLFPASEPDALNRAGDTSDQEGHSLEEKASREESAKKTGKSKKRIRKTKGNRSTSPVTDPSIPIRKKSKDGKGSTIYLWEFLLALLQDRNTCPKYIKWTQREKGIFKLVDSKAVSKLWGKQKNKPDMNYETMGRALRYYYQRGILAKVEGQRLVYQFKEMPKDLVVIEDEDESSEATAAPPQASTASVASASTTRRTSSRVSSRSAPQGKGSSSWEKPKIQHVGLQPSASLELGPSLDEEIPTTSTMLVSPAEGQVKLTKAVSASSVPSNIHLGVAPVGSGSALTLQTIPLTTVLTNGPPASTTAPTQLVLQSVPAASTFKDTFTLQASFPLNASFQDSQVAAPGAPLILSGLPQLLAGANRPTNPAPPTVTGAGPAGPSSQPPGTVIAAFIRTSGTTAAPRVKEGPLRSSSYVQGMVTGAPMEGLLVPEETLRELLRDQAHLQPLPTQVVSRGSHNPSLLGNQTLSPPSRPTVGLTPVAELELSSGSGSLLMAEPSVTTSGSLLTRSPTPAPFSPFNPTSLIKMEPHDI
ETV5, sequence (P41161 whole entry): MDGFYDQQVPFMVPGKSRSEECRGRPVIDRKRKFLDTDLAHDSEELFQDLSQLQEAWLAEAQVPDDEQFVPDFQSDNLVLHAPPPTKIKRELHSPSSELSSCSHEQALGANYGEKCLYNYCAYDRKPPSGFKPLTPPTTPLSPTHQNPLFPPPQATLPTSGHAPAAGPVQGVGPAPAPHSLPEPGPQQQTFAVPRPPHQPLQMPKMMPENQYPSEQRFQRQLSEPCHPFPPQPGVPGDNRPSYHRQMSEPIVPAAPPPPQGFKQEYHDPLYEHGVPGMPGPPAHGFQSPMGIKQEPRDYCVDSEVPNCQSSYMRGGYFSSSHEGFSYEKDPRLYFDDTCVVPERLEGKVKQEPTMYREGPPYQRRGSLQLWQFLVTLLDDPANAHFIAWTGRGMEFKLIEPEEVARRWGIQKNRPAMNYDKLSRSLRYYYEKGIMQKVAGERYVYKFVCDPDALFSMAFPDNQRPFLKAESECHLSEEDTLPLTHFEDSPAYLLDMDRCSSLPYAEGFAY
ETV1, sequence (P50549 whole entry): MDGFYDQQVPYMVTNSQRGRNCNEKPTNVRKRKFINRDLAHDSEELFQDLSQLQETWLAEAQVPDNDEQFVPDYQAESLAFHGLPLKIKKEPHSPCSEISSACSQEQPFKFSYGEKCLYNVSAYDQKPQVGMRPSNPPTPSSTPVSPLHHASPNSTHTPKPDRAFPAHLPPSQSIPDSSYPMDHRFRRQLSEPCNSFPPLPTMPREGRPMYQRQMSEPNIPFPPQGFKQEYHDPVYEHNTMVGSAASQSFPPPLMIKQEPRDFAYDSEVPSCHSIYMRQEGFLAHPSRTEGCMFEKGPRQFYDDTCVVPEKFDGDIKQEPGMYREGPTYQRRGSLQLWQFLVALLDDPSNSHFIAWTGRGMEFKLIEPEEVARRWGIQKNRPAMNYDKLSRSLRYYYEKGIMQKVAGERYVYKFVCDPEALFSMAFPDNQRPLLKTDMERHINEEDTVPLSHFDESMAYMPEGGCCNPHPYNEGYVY
HSF1, sequence (Q00613 whole entry): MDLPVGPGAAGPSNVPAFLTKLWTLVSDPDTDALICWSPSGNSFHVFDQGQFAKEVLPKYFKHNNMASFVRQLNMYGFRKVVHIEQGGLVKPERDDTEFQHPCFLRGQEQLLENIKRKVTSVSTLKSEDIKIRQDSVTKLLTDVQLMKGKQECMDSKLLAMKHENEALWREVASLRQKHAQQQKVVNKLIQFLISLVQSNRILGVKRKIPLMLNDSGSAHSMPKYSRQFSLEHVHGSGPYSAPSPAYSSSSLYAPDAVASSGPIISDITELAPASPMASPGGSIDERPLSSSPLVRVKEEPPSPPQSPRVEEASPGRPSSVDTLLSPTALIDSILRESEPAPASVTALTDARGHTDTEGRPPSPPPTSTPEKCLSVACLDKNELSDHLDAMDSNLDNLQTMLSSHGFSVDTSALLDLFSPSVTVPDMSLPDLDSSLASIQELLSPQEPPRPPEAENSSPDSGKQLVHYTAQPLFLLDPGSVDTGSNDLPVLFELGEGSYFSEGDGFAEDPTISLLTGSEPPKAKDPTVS
CRX, sequence (O43186 whole entry): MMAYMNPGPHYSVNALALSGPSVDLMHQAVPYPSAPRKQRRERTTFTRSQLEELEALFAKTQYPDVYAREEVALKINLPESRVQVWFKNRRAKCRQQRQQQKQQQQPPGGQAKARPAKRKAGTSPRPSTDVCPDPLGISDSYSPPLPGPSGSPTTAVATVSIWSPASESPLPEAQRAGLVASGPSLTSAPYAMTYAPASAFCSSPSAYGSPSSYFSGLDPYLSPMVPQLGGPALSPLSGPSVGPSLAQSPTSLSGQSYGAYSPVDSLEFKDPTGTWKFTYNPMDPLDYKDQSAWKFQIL

On to TAACAT, for which the binding signal was 1.32 fold enrichment (6-mer frequency, TF over GST control) in the assay with FEV; 1.36 fold enrichment (6-mer frequency, TF over GST control) with ETV5; 1.29 fold enrichment (6-mer frequency, TF over GST control) with HSF1; 1.46 fold enrichment (6-mer frequency, TF over GST control) with SPIC; 1.37 fold enrichment (6-mer frequency, TF over GST control) with ELF4; 1.29 fold enrichment (6-mer frequency, TF over GST control) in the assay with ELK4. For the same sequence, the binding signal in the assay with ETV2 was 1.39 fold enrichment (6-mer frequency, TF over GST control); in the assay with ELF3 it was 1.5 fold enrichment (6-mer frequency, TF over GST control); with CRX, 1.57 fold enrichment (6-mer frequency, TF over GST control); with ETV1, 1.37 fold enrichment (6-mer frequency, TF over GST control); in the assay with ERF, 1.33 fold enrichment (6-mer frequency, TF over GST control); with ETV3L it was 1.32 fold enrichment (6-mer frequency, TF over GST control). Further, the binding signal in the assay with ETS2 is 1.28 fold enrichment (6-mer frequency, TF over GST control); with SPDEF it was 1.34 fold enrichment (6-mer frequency, TF over GST control); with ETV7, 1.3 fold enrichment (6-mer frequency, TF over GST control); in the assay with ELF5 it was 1.35 fold enrichment (6-mer frequency, TF over GST control); in the assay with ETV3, 1.26 fold enrichment (6-mer frequency, TF over GST control); with ETV6 it was 1.4 fold enrichment (6-mer frequency, TF over GST control).
